Experimental data as given in PubChem BioAssay (Tox21).
Records with an inconclusive call do not appear. A call without a number means that no potency is given here. Unmarked numbers belong to inactive results. Activity calls are given as the source filed them.

Target: Glucocorticoid receptor (Homo sapiens) (UniProt P04150)
Assay: qHTS assay to identify small molecule agonists of the glucocorticoid receptor (GR) signaling pathway (AID 720691; active means well fitted activation curve with a large enough effect in the signal ratio in the repeat runs, not every such curve was filed as active; the % refers to the signal ratio)
Details: GR-bla HeLa, beta-lactamase reporter ratio, 18 h; series mostly up to 62.4 µM
Outline: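 Agonist mode in a HeLa line carrying a GRE-controlled beta-lactamase reporter. Compounds act for 18 h at 37 C before a 2 h room-temperature FRET substrate step and fluorescence reading.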

Chain of Glucocorticoid receptor (Homo sapiens) (P04150 whole entry, looked up): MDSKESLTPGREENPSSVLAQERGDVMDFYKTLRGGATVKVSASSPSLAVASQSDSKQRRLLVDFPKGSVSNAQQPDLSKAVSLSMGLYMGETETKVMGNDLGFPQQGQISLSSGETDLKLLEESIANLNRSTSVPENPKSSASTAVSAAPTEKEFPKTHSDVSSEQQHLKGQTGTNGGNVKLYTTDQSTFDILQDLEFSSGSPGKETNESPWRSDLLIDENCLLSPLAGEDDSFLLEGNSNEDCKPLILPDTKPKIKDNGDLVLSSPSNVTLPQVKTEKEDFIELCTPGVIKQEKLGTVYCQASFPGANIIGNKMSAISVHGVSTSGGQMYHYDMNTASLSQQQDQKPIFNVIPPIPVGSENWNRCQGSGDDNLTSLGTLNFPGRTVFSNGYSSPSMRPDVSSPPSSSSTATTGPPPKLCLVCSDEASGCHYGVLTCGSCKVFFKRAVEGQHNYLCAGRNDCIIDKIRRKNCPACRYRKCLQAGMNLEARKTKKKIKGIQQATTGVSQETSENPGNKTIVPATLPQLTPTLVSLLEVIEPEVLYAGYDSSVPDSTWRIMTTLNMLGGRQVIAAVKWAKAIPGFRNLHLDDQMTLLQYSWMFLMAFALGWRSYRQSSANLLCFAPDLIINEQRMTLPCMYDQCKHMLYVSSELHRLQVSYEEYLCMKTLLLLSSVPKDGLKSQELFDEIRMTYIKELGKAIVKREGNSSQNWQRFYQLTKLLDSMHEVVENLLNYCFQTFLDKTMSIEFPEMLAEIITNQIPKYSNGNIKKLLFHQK

Structure (SMILES) | Potency | activation
Cc1c(NC(=O)c2cccnc2)c(=O)n(-c2ccccc2)n1C | inactive | 
CN(C)CC/C=C1/c2ccccc2COc2ccc(CC(=O)O)cc21 | inactive | 
O=C(O)CNC(=O)CNC(=O)CNC(=O)CSC(=O)c1ccccc1 | inactive | 
O=C(CCCCC(=O)Nc1c(I)cc(I)c(C(=O)O)c1I)Nc1c(I)cc(I)c(C(=O)O)c1I | inactive | 
C=C(C)C1CC=C(C)C(=O)C1 (configuration not stated) | inactive | 
O=[N+]([O-])c1c(Cl)cc(Cl)cc1Cl | inactive | 
Cc1cc(C)c(C(=O)O)c(C)c1 | inactive | 
Cc1c(Cl)cccc1Cl | inactive | 
ONc1ccccc1 | inactive | 
C=CCN1C[C@H](C(=O)N(CCCN(C)C)C(=O)NCC)C[C@@H]2c3cccc4[nH]cc(c34)C[C@H]21 | inactive | 
O=C1c2ccccc2C(=O)c2cc(Cl)ccc21 |  | -4.3% [at 6.9 µM]
CN(C)C(C)(C)CO | inactive | 
O=C(O)CCCCCC(=O)O | inactive | 
CCCCCC(C)O (configuration not stated) | inactive | 
CC1=C(C(=O)O)N2C(=O)[C@@H](NC(=O)[C@H](N)c3ccccc3)[C@H]2SC1 | inactive | 
CC(=O)C1C(=O)C=C(C)OC1=O (configuration not stated) | inactive | 
CCC(C)C(=O)OCCc1ccccc1 (configuration not stated) | inactive | 
CCC(C)OC(C)CC (configuration not stated) | inactive | 
N#CCC(=O)NN | inactive | 
O=C1CCC(=O)N1Cl | inactive | 
CCCC(=O)Nc1ccc(OCC(O)CNC(C)C)c(C(C)=O)c1 (configuration not stated) | inactive | 
OC[C@@H](O)C(O)[C@@H](O)CO (some centres not stated) | inactive | 
O=C(CN1CCNCC1)NC1CCCCC1 | inactive | 
CC(=O)O[C@H]1C[C@@H]2CC[C@@]1(C)C2(C)C | inactive | 
CN1C[C@@H]2C[C@H]1CN2c1cc2c(cc1F)c(=O)c(C(=O)O)cn2C1CC1 | inactive | 
CCCCCCCCCCCCCCCCCC#N | inactive | 
Nc1nnnn1-c1ccccc1 | inactive | 
Cn1c(=O)c2[nH]c(Br)nc2n(C)c1=O | inactive | 

Target: Glucocorticoid receptor (Homo sapiens) (UniProt P04150)
Assay: qHTS assay to identify small molecule antagonists of the glucocorticoid receptor (GR) signaling pathway (AID 720692; active means well fitted inhibition curve with a large enough effect in the signal ratio in the repeat runs, not every such curve was filed as active; the % refers to the signal ratio)
Details: GR-bla HeLa, beta-lactamase FRET ratio, dexamethasone-stimulated, 18 h; series mostly up to 58.5 µM
Outline: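 Cells plated, rested 4 h at 37 C/5% CO2; compounds in DMSO pin-transferred; dexamethasone added to 5 nM final; 18 h at 37 C; B/G FRET substrate added, 2 h room temperature; fluorescence measured.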

Structure (SMILES) | outcome | activity change, negative = inhibition
Cc1c(NC(=O)c2cccnc2)c(=O)n(-c2ccccc2)n1C | inactive | 
CN(C)CC/C=C1/c2ccccc2COc2ccc(CC(=O)O)cc21 | inactive | 
O=C(O)CNC(=O)CNC(=O)CNC(=O)CSC(=O)c1ccccc1 | inactive | 
O=C(CCCCC(=O)Nc1c(I)cc(I)c(C(=O)O)c1I)Nc1c(I)cc(I)c(C(=O)O)c1I | inactive | 
C=C(C)C1CC=C(C)C(=O)C1 (configuration not stated) | inactive | 
O=[N+]([O-])c1c(Cl)cc(Cl)cc1Cl | inactive | 
Cc1cc(C)c(C(=O)O)c(C)c1 | inactive | 
Cc1c(Cl)cccc1Cl | inactive | 
ONc1ccccc1 | inactive | 
N[C@@H](CSCCCO)C(=O)O | inactive | 
C=CCN1C[C@H](C(=O)N(CCCN(C)C)C(=O)NCC)C[C@@H]2c3cccc4[nH]cc(c34)C[C@H]21 | inactive | 
O=C1c2ccccc2C(=O)c2cc(Cl)ccc21 |  | -15.1% [at 7.04 µM]
CN(C)C(C)(C)CO | inactive | 
O=C(O)CCCCCC(=O)O | inactive | 
CCCCCC(C)O (configuration not stated) | inactive | 
CC1=C(C(=O)O)N2C(=O)[C@@H](NC(=O)[C@H](N)c3ccccc3)[C@H]2SC1 | inactive | 
CC(=O)C1C(=O)C=C(C)OC1=O (configuration not stated) | inactive | 
CCC(C)C(=O)OCCc1ccccc1 (configuration not stated) | inactive | 
CCC(C)OC(C)CC (configuration not stated) | inactive | 
N#CCC(=O)NN | inactive | 
O=C1CCC(=O)N1Cl | inactive | 
CCCC(=O)Nc1ccc(OCC(O)CNC(C)C)c(C(C)=O)c1 (configuration not stated) | inactive | 
OC[C@@H](O)C(O)[C@@H](O)CO (some centres not stated) | inactive | 
O=C(CN1CCNCC1)NC1CCCCC1 | inactive | 
CC(=O)O[C@H]1C[C@@H]2CC[C@@]1(C)C2(C)C | inactive | 
CN1C[C@@H]2C[C@H]1CN2c1cc2c(cc1F)c(=O)c(C(=O)O)cn2C1CC1 | inactive | 
CCCCCCCCCCCCCCCCCC#N | inactive | 
Nc1nnnn1-c1ccccc1 | inactive | 
Cn1c(=O)c2[nH]c(Br)nc2n(C)c1=O | inactive | 
